This is a sample that favours compounds with a hit; in the whole collection about 1.6% have one here.
GC-A act – GC-A (human) enzyme activation | P16066 | HEK293 GC-A cells, cGMP TR-FRET, EC30 ANP; 0% at EC30 ANP, 100% saturating ANP | activation, % at 10 µM | 0.14% of 370,000 active | AID 1671463; in the data active = activation above about 40%
NR1D1 modulator – Rev-erb alpha (human) modulation; activity, % at 10 µM; Rev-erbα–FITC-DNA binding, fluorescence polarization, 90 min; 0.79% of 370,000 active; P20393; AID 1259318;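 active = activity above about 14%, limit read from the data; passing the limit was not always enough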;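 also: 0% = DMSO wells with 35 nM protein and 100% = DMSO wells with 750 nM protein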
PG9 binder – PG9 antibody binding by small molecule | TR-FRET gp120-PG9 antibody binding | inhibition, % at 6.7 µM | 0.43% of 360,000 active | AID 624416; in the data active = inhibition above about 8.5%
GC-B act – GC-B (human) receptor activation | HEK293-GC-B cells, CNP EC30, cGMP TR-FRET; 0% at EC30 CNP, 100% saturating CNP | activation, % at 10 µM | 0.11% of 370,000 active | AID 1920062;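 active = activation at 10 µM reaching about 35% in either raw or pattern-adjusted values, limit read from the data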
Target sequence (P20594 whole entry, looked up): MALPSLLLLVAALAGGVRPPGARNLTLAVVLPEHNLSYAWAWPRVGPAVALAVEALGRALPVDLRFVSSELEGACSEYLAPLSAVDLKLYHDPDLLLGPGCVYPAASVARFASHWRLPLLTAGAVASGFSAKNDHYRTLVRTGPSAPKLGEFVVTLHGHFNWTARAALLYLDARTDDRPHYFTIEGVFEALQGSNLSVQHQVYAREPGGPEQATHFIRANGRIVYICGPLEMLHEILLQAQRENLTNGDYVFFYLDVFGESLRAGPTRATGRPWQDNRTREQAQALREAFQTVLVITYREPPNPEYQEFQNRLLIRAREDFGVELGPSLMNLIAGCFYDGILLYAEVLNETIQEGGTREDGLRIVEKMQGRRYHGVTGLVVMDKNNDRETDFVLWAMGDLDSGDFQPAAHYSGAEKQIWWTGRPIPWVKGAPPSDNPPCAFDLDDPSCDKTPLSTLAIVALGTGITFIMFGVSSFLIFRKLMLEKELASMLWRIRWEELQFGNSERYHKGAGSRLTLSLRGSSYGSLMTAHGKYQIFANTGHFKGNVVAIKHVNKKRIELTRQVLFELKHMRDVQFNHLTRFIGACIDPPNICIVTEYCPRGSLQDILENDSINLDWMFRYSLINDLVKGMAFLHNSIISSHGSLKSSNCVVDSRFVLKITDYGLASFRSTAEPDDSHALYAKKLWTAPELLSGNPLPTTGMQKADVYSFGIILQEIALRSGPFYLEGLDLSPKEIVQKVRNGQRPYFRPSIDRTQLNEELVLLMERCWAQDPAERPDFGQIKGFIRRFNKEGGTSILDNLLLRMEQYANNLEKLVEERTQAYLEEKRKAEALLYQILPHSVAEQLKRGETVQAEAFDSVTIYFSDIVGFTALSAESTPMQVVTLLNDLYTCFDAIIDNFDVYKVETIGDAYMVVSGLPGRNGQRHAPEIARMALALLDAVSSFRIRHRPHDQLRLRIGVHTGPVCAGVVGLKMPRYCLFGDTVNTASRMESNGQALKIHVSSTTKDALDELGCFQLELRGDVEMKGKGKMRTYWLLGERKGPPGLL
V-ATPase pHluor – yeast V-ATPase proton transport regulation by pHLuorin; S. cerevisiae, pHLuorin cytosolic pH fluorescence; response, % at 10 µM; 0.37% of 350,000 active; in the data active = response mostly above about 7.3%, no sharp cut-off; inactive = mostly below about 5.4%; also: actives read high
V-ATPase pH SP – yeast V-ATPase proton transport regulation; shares compounds with V-ATPase pHluor; S. cerevisiae pHLuorin cytosolic pH; response, % at 10 µM; 2% of 980 active; in the data active = response above about 24%;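 also: plate controls were vehicle wells for no effect and positive control wells for full effect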
Starred values were filed as active, the others as inactive; . = no result shown.

SMILES | GC-A act | NR1D1 modulator | PG9 binder | GC-B act | V-ATPase pHluor | V-ATPase pH SP
C=CCNC(=O)/C(=C\c1ccc([N+](=O)[O-])cc1)NC(C)=O | 0 | 8 | -2 | -1 | 13* | 1
CSc1ccccc1NC(=O)Cn1c(-c2cscn2)nc2ccccc21 | -6 | -5 | -3 | 4 | 0 | .
COc1ccc(CNC(=O)CS(=O)(=O)Cc2nc(-c3ccc(OC)cc3)oc2C)cc1 | -4 | 1 | 0 | -2 | 4 | .
COC/C=C/C1=CC2=CC(=O)C(C)(OC(=O)c3cnc4ccccc4n3)C(=O)C2=CN1CC1CC1 (stereo unspecified) | . | . | . | . | -4 | .
COc1ccc(CN(CC#Cc2ccccc2)Cc2ccccc2)c(OC)c1 | 0 | 1 | . | 0 | . | .
O=C/C(=C\Nc1ccc(Br)cc1)c1nc2ccccc2o1 | -5 | 2 | -1 | 3 | 8.9* | 0
CC1Oc2ccccc2N(CC(=O)c2cccc(Cl)c2)C1=O (stereo unspecified) | -4 | -1 | -1 | -4 | 8.0* | 3
O=C(COc1ccc2ccccc2c1)Nc1nc2ccccc2[nH]1 | -4 | -2 | 1 | -11 | 11* | -4
NC(=O)c1cc(NC(=O)CCc2nc3ccccc3s2)cc(C(N)=O)c1 | -7 | -2 | -1 | -6 | 9.6* | 4
O=S1(=O)c2ccc(N3CC[C@H](O)C3)cc2OCCCN1C1CC1 | 2 | 7 | . | 3 | . | .
Nc1ccn(C2O[C@H](CO)[C@@H](O)[C@@H]2O)c(=O)n1 (stereo partly specified) | . | -6 | . | . | . | .
CCC(CC)COC(=O)C1=C(C)NC(=O)NC1c1cc(OC)ccc1OC (stereo unspecified) | -16 | 7 | -1 | -16 | 4 | .
COc1ccccc1N1CCN(S(=O)(=O)c2ccc3c(c2)CCC(=O)N3)CC1 | -1 | 1 | . | -6 | . | .
NC(=O)c1nn(-c2ccccc2)nc1NC(=O)CN1CCCC1 | -7 | -4 | -1 | -7 | 2 | .
C=CCN(C(=O)CNS(=O)(=O)c1ccccc1)C(C(=O)NCCOC)c1ccncc1 (stereo unspecified) | -2 | 0 | -1 | 4 | 22* | -6
CC1CC(C)(C)NC(=S)N1CC(=O)NCc1ccc(F)cc1 (stereo unspecified) | 0 | 3 | -1 | 0 | 8.5* | 3
CCCC1=Nc2cc(C(=O)NCCCN3CCN(C)CC3)ccc2Sc2ccccc21 | 1 | -4 | 1 | -2 | 3 | .
CC(C)NC(=O)c1cc2c(-c3ccc(Cl)cc3)nn(C)c2s1 | -3 | -1 | -1 | -5 | 1 | .
Cc1nn(-c2ccc(F)cc2)c(C)c1/C=C/C(=O)N1CCNC(=O)C1 | -2 | 3 | -3 | -10 | 9.3* | 0
COc1cc(OC)c(OC)cc1/C=N/n1c(C)nc2ccccc2c1=O | -2 | 2 | 1 | 4 | 14* | 0
COc1ccc(/C=C2/C(=O)N(c3ccccc3)N=C2C)cc1 | . | . | . | . | 5 | .
Clc1ccc(-c2nnc3sc(-c4ccc(Br)o4)nn23)c(Cl)c1 | 10 | 8 | -4 | -6 | 4 | .
CN(Cc1nc(C(c2ccccc2)c2ccccc2)no1)CC1COCCO1 (stereo unspecified) | 3 | -3 | -3 | 0 | 11* | -5
S=c1[nH]nc(-c2ccccc2)n1Cc1ccccc1 | 0 | 2 | 1 | -4 | 3 | .
C=Cc1c(C)/c2[n-]/c1=C\c1[n-]c(c(CC)c1C)/C=c1\[n-]c3c(c1C)C(=O)C(C(=O)O)C=3c1[n-]c(c(C)c1CCC(=O)O)\C=2.[Cu] (stereo unspecified) | . | -37 | . | . | . | .
Cc1ccc(S(=O)(=O)N2CCC(C(=O)Nc3nnc(-c4ccc(F)cc4)s3)CC2)cc1 | 8 | 14 | -2 | -7 | -3 | .
O=C(CCl)NN1C(=O)NC(c2ccccc2)(c2ccccc2)C1=O | -1 | 6 | 0 | 0 | 12* | 1
C=CCCCCCCCCC(=O)N1CCN(c2cc3c(cc2F)c(=O)c(C(=O)O)cn3CC)CC1 | -9 | 3 | -2 | -4 | 7 | .
CCOC(=O)c1cc(-c2ccccc2)sc1NC(=O)CN1C(=O)NC(CC)(c2ccc(F)cc2)C1=O (stereo unspecified) | 4 | 7 | -1 | -5 | 3 | .
COc1ccc(C(=O)C2CCCN(C(=O)CSC)C2)cc1OC (stereo unspecified) | 4 | 3 | 2 | 6 | 8 | .

Bioassay records: PubChem, several laboratories
